The whole screen tested about 310,000 compounds, of which about 14,000 (4.5%) showed an effect of 50% or more. The effect is printed as a negative number. The list comes from a sample in which strong results are over-represented; it also holds similar structures and randomly drawn compounds.
target: human ether-à-go-go-related gene (hERG) potassium channel (human, UniProt Q12809); assay: primary screen, population patch clamp on CHO cells stably expressing hERG; higher = less effect of the substance
Sequence (Q12809 whole entry, looked up): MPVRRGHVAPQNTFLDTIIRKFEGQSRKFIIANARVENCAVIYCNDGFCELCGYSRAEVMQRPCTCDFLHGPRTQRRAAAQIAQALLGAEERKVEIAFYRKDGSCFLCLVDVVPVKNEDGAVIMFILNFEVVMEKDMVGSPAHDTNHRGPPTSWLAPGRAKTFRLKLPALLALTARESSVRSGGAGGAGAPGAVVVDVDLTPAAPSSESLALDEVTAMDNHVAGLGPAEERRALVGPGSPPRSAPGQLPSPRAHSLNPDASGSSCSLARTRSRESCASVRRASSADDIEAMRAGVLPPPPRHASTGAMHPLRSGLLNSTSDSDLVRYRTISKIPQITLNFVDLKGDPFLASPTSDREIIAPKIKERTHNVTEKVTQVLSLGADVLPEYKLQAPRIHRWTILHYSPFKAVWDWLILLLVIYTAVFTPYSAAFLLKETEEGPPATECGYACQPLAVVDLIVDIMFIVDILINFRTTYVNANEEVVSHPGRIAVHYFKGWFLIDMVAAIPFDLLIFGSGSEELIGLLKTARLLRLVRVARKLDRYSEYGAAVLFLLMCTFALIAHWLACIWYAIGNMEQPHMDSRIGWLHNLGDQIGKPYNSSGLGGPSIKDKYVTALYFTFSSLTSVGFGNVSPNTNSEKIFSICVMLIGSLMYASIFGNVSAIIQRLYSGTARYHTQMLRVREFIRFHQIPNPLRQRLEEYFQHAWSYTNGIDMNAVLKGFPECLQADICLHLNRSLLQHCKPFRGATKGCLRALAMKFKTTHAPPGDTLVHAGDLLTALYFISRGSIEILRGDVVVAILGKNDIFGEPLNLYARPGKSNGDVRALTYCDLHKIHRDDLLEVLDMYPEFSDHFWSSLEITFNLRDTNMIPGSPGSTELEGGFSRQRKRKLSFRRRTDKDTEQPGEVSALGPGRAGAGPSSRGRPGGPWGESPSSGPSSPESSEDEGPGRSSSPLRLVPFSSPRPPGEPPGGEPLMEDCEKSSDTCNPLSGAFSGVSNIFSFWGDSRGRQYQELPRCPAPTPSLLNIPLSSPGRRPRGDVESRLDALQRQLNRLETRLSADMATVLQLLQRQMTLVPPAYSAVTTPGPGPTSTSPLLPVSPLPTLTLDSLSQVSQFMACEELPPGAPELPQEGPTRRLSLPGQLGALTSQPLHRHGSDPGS
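Note: peak tail current of the secondary pulse compared with the same well before compound.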

| SMILES | hERG current change (%, negative = inhibition) at 10uM [%] |
| --- | --- |
| CCOc1ccc(-n2c(SCc3cc(=O)oc4cc(C)ccc34)nnc2-c2cccnc2)cc1 | -70.7 |
| Cc1cccc(OCC(=O)N2CCN(C(=O)Cc3ccccc3)CC2)c1 | -13.2 |
| COc1cc(C(CC(=O)Nc2ccccn2)N2Cc3ccccc3C2=O)cc(OC)c1OC (stereo not drawn) | -11.5 |
| CCOc1ccc(CNC(=O)CCC(=O)N2Cc3cccc(OC)c3Oc3ncccc32)cc1 | -44.3 |
| CC(C)CNC(=O)c1ccccc1-c1ccccc1C(=O)O | 19.5 |
| NC(N)=N/N=C/c1c(Cl)cccc1Cl | -10.3 |
| O=S(=O)(NC1CCCCC1)c1cccc(-c2nnc(-c3ccccc3)o2)c1 | -36.4 |
| Cl.O.O=C1Cc2ccccc2Sc2c(OCCN3CCCCC3)cccc21 | -63.4 |
| Cc1cccc(C)c1NC(=O)COC(=O)c1ccccc1O | 1.57 |
| CN(C)S(=O)(=O)c1cccc(-c2cn3cc(Cl)ccc3n2)c1 | 7.03 |
| COc1ccc(CCNCc2ccccn2)cc1OC | 0.278 |
| CCN(CC)C(=O)c1[nH]cnc1C(=O)Nc1ccon1 | 0.396 |
| CCC12CCCN3CCc4c(n(c5ccccc45)C(O)(C(=O)OC)C1)C32 (stereo not drawn) | -28.9 |
| COc1ccccc1N1CCN(C2CCN(C(=O)COc3ccccc3)CC2)CC1 | -25.4 |
| CC(C)CCNC(=O)c1ccc2c(Cl)c3c(nc2c1)CCC3 | 21.4 |
| CCN1CCN(CCCNC(=O)c2ccc(NC(=O)C3=CSCCO3)cc2)CC1 | 19.9 |
| CCCCCC(=O)N/N=C(\C)c1ccc(Cl)cc1 | 9.87 |
| COc1cccc(Cn2c(=O)oc3ccccc32)c1 | 4.3 |
| Cc1cc(C)cc(NC(=S)NCc2ccc3c(c2)OCO3)c1 | -8.9 |
| C=CCn1c(O)c(N=NC(=O)CNC(=O)c2ccco2)c2ccccc21 | -4.55 |
| CCN(CC)S(=O)(=O)c1ccc(C)c(NC(=O)CNc2cccc(S(=O)(=O)N3CCOCC3)c2)c1 | -17.7 |
| CCNS(=O)(=O)c1ccc(Br)c(OC)c1 | 10.4 |
| COc1ccc(S(=O)(=O)CCC(=O)N2CCN(c3ccc(C(C)=O)cc3)CC2)cc1 | -45.9 |

| SMILES | hERG current change (%, negative = inhibition) at 10uM [%] |
| --- | --- |
| COc1ccc(OC)c(NC(=O)Nc2cc(C(=O)O)ccc2C)c1 | 13.1 |
| CCOC(=O)C1(CCc2ccccc2)CCN(Cc2ccc(OC)cc2)CC1 | -77.5 |
| COC(=O)CC(=O)Cc1nc(N)nc(Nc2ccc(C)c(C)c2)n1 | -9.22 |
| CN1/C(=C\C=O)C(C)(C)c2ccccc21 | 12.9 |
| O=C(CN1CCN(Cc2ccc3c(c2)OCO3)CC1)N1CCc2[nH]c3ccc(F)cc3c2C1 | -62.8 |
| Cc1ccc(-n2c(C)nnc2SCC(=O)N2CCc3ccccc3C2)cc1C | -21.9 |
| CCOc1ccccc1N(CC(=O)NC(C)(C)C)C(=O)Cn1nnc(-c2ccc(C)o2)n1 | -16 |
| Cc1ccccc1CNC(=O)Nc1cccs1 | 3.67 |
| CC(=O)OC1N=C(c2ccccc2Cl)c2cc(Br)ccc2NC1=O (stereo not drawn) | -40.3 |
| COc1ccc(-c2nn3c(C4CCCCC4)nnc3s2)cc1OC | -15.2 |
| S=C(Nc1ccccc1Cl)N(Cc1cccnc1)Cc1ccco1 | -4.94 |
| O=C(c1ccccc1)N1CCN(C(=O)c2ccc([N+](=O)[O-])cc2)CC1 | -53.9 |
| CCOCCCNC(=S)Nc1ccc2nc(N3CCCC3)cc(C)c2c1 | -73.3 |
| CCSc1nnc(-c2cccc(S(=O)(=O)N(CC)CC)c2)n1Cc1ccccc1 | -62.6 |
| CC(Sc1ccccc1)C(=O)Nc1ccc(N2CCOCC2)cc1 (stereo not drawn) | -7.09 |
| NC(=O)C1CCN(CCC(=O)Nc2ccc(F)c(F)c2)CC1 | 11.1 |
| O=C1COc2ccc(S(=O)(=O)CCC(=O)N3CCN(c4cccc(Cl)c4)CC3)cc2N1 | -58.4 |
| COc1ccc(CC(=O)Nc2cc(Cl)ccc2O)cc1 | -1.45 |
| O=[N+]([O-])c1cccc(-c2c(-c3ccccc3)ncc3cc(F)ccc23)c1 | 0.428 |
| CCN(CCC(=O)Nc1cc(OC)cc(OC)c1)Cc1ccccc1 | -65.1 |
| CC(C)(C)NCC(=O)N/N=C/c1ccc(OCc2ccccc2)cc1 | -60.5 |
| CC(C)c1nnc(NC(=O)CCS(=O)(=O)c2ccccc2)s1 | 19.5 |

From PMC4336329 (PLoS ONE, 2015)
